Unmarked numbers belong to inactive results. Inconclusive results are not listed. Active and inactive are the calls of the source. Unless noted, calls follow the shape of the dose curve; as a rule, active = well fitted curve in the direction sought with a large enough effect in the repeat runs; inconclusive = weak or mixed curves; inactive = no such curve, though single readings can be large; an effect the other way counts as inactive or inconclusive.

A short description of assay [1]: qHTS assay to identify small molecule antagonists of the glucocorticoid receptor (GR) signaling pathway - cell viability counter screen (AID 720693). Also: nearly all actives have a fitted effect of over 55% in size.
Assay [2] in a line: qHTS assay for identifying genotoxic compounds that show differential cytotoxicity against isogenic chicken DT40 cell lines with known DNA damage response pathways - Rev3 mutant cell line (AID 743014; also: nearly all actives have a fitted effect of over 55% in size). (In general: Quantitative high-throughput screening tests each substance at several concentrations.)
The nature of assay [3]: qHTS assay for identifying genotoxic compounds that show differential cytotoxicity against isogenic chicken DT40 cell lines with known DNA damage response pathways - Rad54/Ku70 mutant cell line (AID 743015). Also: nearly all actives have a fitted effect of over 60% in size. Also: potency is read from the fitted curve at half-maximal effect.
Assay [4] can be described thus: qHTS assay to identify small molecule antagonists of the androgen receptor (AR) signaling pathway - cell viability counter screen (AID 743033; also: nearly all actives have a fitted effect of over 45% in size).
Assay [5] in a line: qHTS assay to identify small molecule antagonists of the androgen receptor (AR) signaling pathway using the MDA cell line - cell viability counter screen (AID 743041; also: nearly all actives have a fitted effect of over 45% in size). In short, it runs like this: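 In this qHTS counter assay, fluorescence intensity after CellTiter-Fluor addition indicated viability of MDA-kb2 AR-luc cells given compounds and R1881 for 16 h at 37C.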
Assay [6] in a line: qHTS assay to identify small molecule antagonists of the thyroid receptor (TR) signaling pathway - cell viability counter screen (AID 743064). Also: nearly all actives have a fitted effect of over 50% in size. In outline: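 Counter screen for cytotoxicity: compound plus T3 (1 nM final) on GH3.TRE-Luc cells, 23.5 h at 37 °C, then fluorescence viability readout with CellTiter-Fluor.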
Assay [7] can be described thus: qHTS assay to identify small molecule antagonists of the thyroid receptor (TR) signaling pathway (AID 743065). Also: series mostly up to about 70 µM; nearly all actives have a fitted effect of over 55% in size. In short, it runs like this: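 GH3.TRE-Luc rat pituitary cells carrying two TR response elements driving luciferase were plated for 4 h, given compound plus 1 nM T3 (final), and incubated 23.5 h at 37 C. ONE-Glo luminescence measured reporter inhibition; CellTiter-Fluor fluorescence tracked cytotoxicity.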

Assay [8] concerns thyroid hormone receptor (rat, GH3 cells). Nature of the assay: qHTS assay to identify small molecule agonists of the thyroid receptor (TR) signaling pathway (AID 743066; calls by dose curve).
Assay [9] is described as follows: qHTS assay to identify small molecule antagonists of the estrogen receptor alpha (ER-alpha) signaling pathway using the BG1 cell line - cell viability counter screen (AID 743081).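 Also: compound given together with 17beta-estradiol as the ER stimulus; series mostly up to about 70 µM; nearly all actives have a fitted effect of over 45% in size.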
Assay [10] is described as follows: qHTS assay for identifying genotoxic compounds that show differential cytotoxicity against isogenic chicken DT40 cell lines with known DNA damage response pathways - wild type cell line (AID 743012). Also: nearly all actives have a fitted effect of over 60% in size. In outline:
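Viability by ATP luminescence (CellTiter-Glo, 30 min RT) after 40 h compound treatment at 37 C/5% CO2, using 300 parental DNA repair-proficient DT40 cells per well.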

The target of assay [11] is Estrogen receptor (Homo sapiens) (UniProt P03372). Nature of the assay: qHTS assay to identify small molecule antagonists of the estrogen receptor alpha (ER-alpha) signaling pathway (AID 743069; active = well fitted curve in the direction sought with a large enough effect in the signal ratio in the repeat runs, not every such curve was filed as active; the % refers to the signal ratio). In outline:
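A 17beta-estradiol challenge was applied right after compound transfer to ER-alpha-UAS-bla HEK293 cells previously kept in charcoal-stripped serum. Plates stood 18 hr at 37C and 5% CO2; fluorescence was read following 2 hr FRET substrate loading at room temperature.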

Assay [12] can be described thus: qHTS assay to identify small molecule antagonists of the estrogen receptor alpha (ER-alpha) signaling pathway - cell viability counter screen (AID 743074; calls by dose curve;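 also: HEK293 cells carrying ER-alpha-UAS-bla reporter stimulated with 17beta-estradiol; nearly all actives have a fitted effect of over 45% in size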).
In assay [13] the target is Estrogen receptor (Homo sapiens) (UniProt P03372). As to the kind of experiment: qHTS assay to identify small molecule agonists of the estrogen receptor alpha (ER-alpha) signaling pathway (AID 743075; calls by dose curve;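 also: HEK293 GripTite cells with ER-alpha and UAS-driven beta-lactamase reporter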).
Assay [14] shares this target. As to the kind of experiment: qHTS assay to identify small molecule agonists of the estrogen receptor alpha (ER-alpha) signaling pathway using the BG1 cell line (AID 743079). Also: nearly all actives have a fitted effect of over 20% in size.
A short description of assay [15]: qHTS assay to identify small molecule antagonists of the estrogen receptor alpha (ER-alpha) signaling pathway using the BG1 cell line (AID 743080; calls by dose curve;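 also: BG1 cells stimulated with 17beta-estradiol alongside compound; series mostly up to about 70 µM; nearly all actives have a fitted effect of over 25% in size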). In short, it runs like this: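 Luminescence from a 4×ERE-luciferase reporter in BG1-Luc-4E2 cells served as read-out. Cells, pre-cultured 5 days in stripped-serum phenol-red-free medium, were exposed to compound with 17beta-estradiol co-stimulation for 21.5 h at 37 C.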

A further assay concerns the target Aromatase (Homo sapiens) (UniProt P11511). Nature of the assay: qHTS assay to identify aromatase inhibitors (AID 743083). Also: series mostly up to about 70 µM; nearly all actives have a fitted effect of over 55% in size.
Assay [16] deals with Androgen receptor (Homo sapiens) (UniProt P10275). As to the kind of experiment: qHTS assay to identify small molecule antagonists of the androgen receptor (AR) signaling pathway (AID 743035; active = well fitted inhibition curve with a large enough effect in the signal ratio in the repeat runs, not every such curve was filed as active; the % refers to the signal ratio). In short, it runs like this: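 Antagonist mode: AR-bla HEK293 cells co-treated with test compounds and agonist R1881 for 16 h at 37C, 5% CO2. Beta-lactamase activity read as FRET fluorescence after 2 h room-temperature substrate loading.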

For assay [17] the target is unchanged. Nature of the assay: qHTS assay to identify small molecule agonists of the androgen receptor (AR) signaling pathway (AID 743036; active = well fitted activation curve with a large enough effect in the signal ratio in the repeat runs, with a control signal flat, not every such curve was filed as active; the % refers to the signal ratio). In short, it runs like this: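 In this Tox21 qHTS, 2,000 HEK293 AR-bla cells per well were incubated with compounds for 16 h at 37C and 5% CO2. Fluorescence intensity was recorded 2 h after adding LiveBLAzer B/G FRET substrate at room temperature.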

Assay [18] has the same target. As to the kind of experiment: qHTS assay to identify small molecule agonists of the androgen receptor (AR) signaling pathway using the MDA cell line (AID 743040; also: nearly all actives have a fitted effect of over 20% in size). In outline:
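Cell-based luciferase reporter: MDA-kb2, MMTV promoter (AR + GR response elements). 16 h compound exposure at 37C; ONE-Glo, 30 min RT, luminescence.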

For assay [19] the target is unchanged. As to the kind of experiment: qHTS assay to identify small molecule antagonists of the androgen receptor (AR) signaling pathway using the MDA cell line (AID 743042; also: nearly all actives have a fitted effect of over 55% in size). In short, it runs like this:
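MDA-kb2 cells (human breast carcinoma, stably carrying an MMTV-luciferase reporter responsive to AR and GR) were plated at 3,000 cells/well and preincubated 5 hr at 37C, then given compound plus R1881 agonist for 16 h. ONE-Glo luminescence was read.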

Chain of Estrogen receptor (Homo sapiens) (P03372 whole entry, looked up): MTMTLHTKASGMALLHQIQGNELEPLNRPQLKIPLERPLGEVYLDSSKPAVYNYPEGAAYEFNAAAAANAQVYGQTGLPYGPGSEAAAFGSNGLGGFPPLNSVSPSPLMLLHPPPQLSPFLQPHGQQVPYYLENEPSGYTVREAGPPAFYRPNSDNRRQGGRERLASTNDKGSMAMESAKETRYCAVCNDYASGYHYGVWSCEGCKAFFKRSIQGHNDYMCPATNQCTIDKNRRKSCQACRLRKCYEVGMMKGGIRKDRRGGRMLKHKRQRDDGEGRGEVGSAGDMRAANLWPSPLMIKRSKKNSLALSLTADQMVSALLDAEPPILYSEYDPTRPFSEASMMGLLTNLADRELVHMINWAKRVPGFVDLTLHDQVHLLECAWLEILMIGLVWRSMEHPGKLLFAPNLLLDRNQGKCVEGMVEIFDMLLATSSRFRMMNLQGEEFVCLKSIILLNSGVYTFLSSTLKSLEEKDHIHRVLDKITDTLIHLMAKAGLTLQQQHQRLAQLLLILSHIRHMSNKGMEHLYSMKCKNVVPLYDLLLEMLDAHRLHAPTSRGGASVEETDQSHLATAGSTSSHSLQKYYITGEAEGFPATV
Chain of Aromatase (Homo sapiens) (P11511 whole entry, looked up): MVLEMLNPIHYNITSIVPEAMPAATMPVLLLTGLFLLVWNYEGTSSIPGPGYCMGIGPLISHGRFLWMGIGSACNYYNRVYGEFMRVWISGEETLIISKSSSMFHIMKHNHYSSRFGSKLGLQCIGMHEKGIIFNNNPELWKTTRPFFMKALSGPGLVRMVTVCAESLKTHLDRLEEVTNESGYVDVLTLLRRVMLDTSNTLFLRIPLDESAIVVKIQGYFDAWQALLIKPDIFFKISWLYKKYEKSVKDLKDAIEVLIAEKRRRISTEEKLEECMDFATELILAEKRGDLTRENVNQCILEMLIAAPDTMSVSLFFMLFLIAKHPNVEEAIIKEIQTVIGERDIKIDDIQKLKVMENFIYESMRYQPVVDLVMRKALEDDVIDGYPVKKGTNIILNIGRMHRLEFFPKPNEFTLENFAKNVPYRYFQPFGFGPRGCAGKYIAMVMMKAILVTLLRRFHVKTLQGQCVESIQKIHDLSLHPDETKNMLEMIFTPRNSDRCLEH
Chain of Androgen receptor (Homo sapiens) (P10275 whole entry, looked up): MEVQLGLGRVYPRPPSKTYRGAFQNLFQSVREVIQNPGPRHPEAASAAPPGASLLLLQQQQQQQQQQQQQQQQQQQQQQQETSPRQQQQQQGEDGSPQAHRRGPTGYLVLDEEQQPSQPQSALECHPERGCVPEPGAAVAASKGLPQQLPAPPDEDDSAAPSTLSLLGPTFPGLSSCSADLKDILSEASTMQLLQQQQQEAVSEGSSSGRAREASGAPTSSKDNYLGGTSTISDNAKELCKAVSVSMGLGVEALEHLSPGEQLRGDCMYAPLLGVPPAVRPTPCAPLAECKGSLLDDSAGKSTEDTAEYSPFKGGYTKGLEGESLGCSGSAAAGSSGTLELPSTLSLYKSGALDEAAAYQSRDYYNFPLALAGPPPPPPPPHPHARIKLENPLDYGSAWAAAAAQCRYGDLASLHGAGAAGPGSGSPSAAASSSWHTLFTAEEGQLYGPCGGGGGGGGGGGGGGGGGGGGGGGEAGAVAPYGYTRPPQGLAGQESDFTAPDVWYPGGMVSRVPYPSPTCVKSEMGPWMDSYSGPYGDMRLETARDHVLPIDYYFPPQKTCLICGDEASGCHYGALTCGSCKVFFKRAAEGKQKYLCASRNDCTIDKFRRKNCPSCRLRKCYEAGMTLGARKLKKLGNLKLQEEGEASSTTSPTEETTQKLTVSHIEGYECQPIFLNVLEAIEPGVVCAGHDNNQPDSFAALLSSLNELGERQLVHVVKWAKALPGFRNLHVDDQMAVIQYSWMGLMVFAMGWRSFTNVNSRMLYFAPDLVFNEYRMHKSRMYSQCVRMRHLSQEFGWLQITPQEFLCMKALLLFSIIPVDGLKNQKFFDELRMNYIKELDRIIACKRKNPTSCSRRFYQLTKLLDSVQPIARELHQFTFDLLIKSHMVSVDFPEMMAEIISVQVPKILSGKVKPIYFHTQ

Take `CO/N=C(/C(=O)N[C@@H]1C(=O)N2C(C(=O)O)=C(Cn3nnc(C)n3)CS[C@H]12)c1csc(N)n1`: the Potency entry in [1], in [2], in assay [3], in [6], in assay [7] and in [8] was “inactive” each time. In addition, the result in assay [4], in [5] and in [9] was inactive.
In the case of `CC(C)(C)c1ccc(C=O)cc1`, the Potency result in assay [10], in assay [2], in assay [3], in assay [6], in [7] and in assay [8] was “inactive” each time. Moreover, the Potency result in assay [11], in assay [12], in assay [13] and in [14] was “inactive” in each case. The compound was classed as inactive (in assay [4]; in assay [5]; in assay [15]; in assay [9]; with Aromatase (Homo sapiens)).
Regarding `c1ccc(CNc2ncnc3nc[nH]c23)cc1`, the Potency result in assay [1], in assay [7], in assay [8] and in assay [12] was “inactive” each time. The Potency in assay [3] is 48.6 µM (active). In addition, the call in assay [4], in assay [5] and in assay [9] was inactive.
With `NCCc1ccn[nH]1`, the Potency entry in assay [10], in [2], in assay [3], in assay [16], in assay [11] and in assay [12] was “inactive” in each case. The Potency result in assay [13] and in assay [14] was “inactive” in each case. In addition, the compound was classed as inactive in assay [4], in assay [17], in assay [18], in assay [5], in [19] and in [15]. The compound was classed as inactive (in [9]; with Aromatase (Homo sapiens)).
For `CC(=O)OCC(=O)[C@@]1(O)[C@H](OC(C)=O)C[C@H]2[C@@H]3CCC4=CC(=O)C=C[C@]4(C)[C@@]3(F)[C@@H](O)C[C@@]21C`, the Potency entry in assay [1], in assay [6], in assay [7], in assay [8], in assay [12] and in [13] was “inactive” each time. The result (in assay [4]; in assay [5]; in assay [9]; with Aromatase (Homo sapiens)) was inactive.
For the compound `COc1ccc(/C=N/NC(=O)c2ccncc2)cc1OC`, the Potency entry in assay [10], in assay [2], in assay [3], in [16], in [6] and in [7] was “inactive” throughout. Moreover, the Potency result in assay [8], in [11], in [12], in [13] and in assay [14] was “inactive” throughout. The outcome in assay [4], in assay [17], in [18], in assay [5], in assay [19] and in assay [15] was inactive. Besides, the compound was classed as inactive (in assay [9]; with Aromatase (Homo sapiens)).
On to `C=CCOC(=O)c1ccc(C(=O)OCC=C)c(C(=O)OCC=C)c1`, for which the Potency result in assay [1], in assay [6], in [7], in assay [8], in [11] and in assay [13] was “inactive” throughout. Moreover, the Potency result in assay [14] is “inactive”. The outcome (in assay [4]; in [5]; in assay [15]; in [9]; with Aromatase (Homo sapiens)) was inactive.
Regarding `C=CCOCC(CO)(COCC=C)COCC=C`, the Potency entry in [1], in assay [2], in assay [3], in [6], in assay [7] and in [8] was “inactive” throughout. Further, the Potency entry in assay [11], in assay [13] and in assay [14] was “inactive” in each case. Further, the call (in assay [4]; in assay [5]; in [15]; in [9]; with Aromatase (Homo sapiens)) was inactive.
In the case of `C[C@H](CCC(=O)O)[C@H]1CC[C@H]2[C@@H]3[C@H](O)C[C@@H]4C[C@H](O)CC[C@]4(C)[C@H]3C[C@H](O)[C@]12C`, the Potency result in assay [10], in assay [2], in assay [3], in [6], in [7] and in [8] was “inactive” each time. Besides, the Potency entry in [11], in assay [12], in [13] and in [14] was “inactive” throughout. Moreover, the compound was classed as inactive (in assay [4]; in assay [5]; in assay [15]; in [9]; with Aromatase (Homo sapiens)).

Values taken from PubChem BioAssay (Tox21).
